VP16 counter: inhibits Gal4-VP16 luciferase reporter, ROR gamma counter-screen. Potency, µM (highest dose often 53.6 µM), most hits filed as inhibitors. Drosophila S2 Gal4-VP16 UAS-luciferase, luminescence, 20 h. 310,000 tested, 3.5% active;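 further: Gal4-VP16 expression switched on by copper sulfate through the metallothionein promoter; nearly all actives have a fitted effect of over 50% in size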
IL-1B inflam inh: inhibitors of inflammasome signaling (IL-1 beta secretion); activity change, % at 57.5 µM; THP-1 LPS/ATP IL-1B secretion, AlphaLISA, 16 h; stronger effect = lower value; AID 743279; 360,000 tested, 4.7% active; in the data active means activity change below about -50%; inconclusive means mostly about -30% to -49%
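THP-1 cells pretreated 1 hr with compounds (up to 57.5 uM final), then stimulated with LPS (250 ng/mL final) plus ATP (1.25 mM final); secreted IL-1B measured by AlphaLISA after 16 hr, decreased signal indicating inhibition.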
RORg inh: inhibitors of mouse ROR gamma transcriptional activity; P51450; Drosophila S2 Gal4-RORgamma UAS-luciferase reporter, 20 h; Potency, µM (titrated, usually from 53.6 µM), usual class: inhibitors; 310,000 tested, 5.4% active; further: nearly all actives have a fitted effect of over 60% in size
Target sequence (P51450 whole entry, looked up, the tested form may be a part): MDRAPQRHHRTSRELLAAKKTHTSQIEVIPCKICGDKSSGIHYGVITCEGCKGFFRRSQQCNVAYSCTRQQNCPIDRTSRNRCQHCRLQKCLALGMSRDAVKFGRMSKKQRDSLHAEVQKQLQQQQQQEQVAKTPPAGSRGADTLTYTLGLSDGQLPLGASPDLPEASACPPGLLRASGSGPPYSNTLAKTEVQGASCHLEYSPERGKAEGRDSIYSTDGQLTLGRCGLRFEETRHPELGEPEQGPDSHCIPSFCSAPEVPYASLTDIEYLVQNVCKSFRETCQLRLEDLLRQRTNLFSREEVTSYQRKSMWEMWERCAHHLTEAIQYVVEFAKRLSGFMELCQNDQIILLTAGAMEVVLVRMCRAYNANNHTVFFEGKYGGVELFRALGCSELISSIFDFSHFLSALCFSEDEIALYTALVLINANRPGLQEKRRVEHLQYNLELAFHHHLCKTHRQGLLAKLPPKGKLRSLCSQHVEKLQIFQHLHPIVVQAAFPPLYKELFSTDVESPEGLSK
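Using a luciferase readout, inhibitors were identified by reduced reporter activity in Drosophila cells coexpressing a copper-inducible Gal4–ROR gamma fusion and UAS-driven Photinus luciferase, incubated 20 hr after 700 uM copper sulfate.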
TDP1 cell CPT: DT40-hTDP1 cell growth loss with CPT; Potency, µM (highest dose often 46.2 µM), actives largely listed as inhibitors; 420,000 tested, 12% active; AID 686979; chicken DT40 Tdp1-/-;hTDP1 cells + 20 nM CPT, ATP luminescence, 48 h; further: nearly all actives have a fitted effect of over 55% in size
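Cell growth measured by CellTiter-Glo luminescence after a minimum 48 h, 37 C compound exposure with 20 nM CPT in Tdp1-knockout DT40 cells stably expressing hTDP1, seeded 400/well; qHTS titration format.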
LDHA inh: blocks human lactate dehydrogenase A; P00338; purified LDHA, NADH/diaphorase-resazurin fluorescence; stronger effect = lower value; activity change, % (values are at about 110 or 230 µM); 480,000 tested, 0.15% active; AID 1347041; in the data active means activity change below about -30%; inconclusive means mostly about -25% to -30%
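Resorufin fluorescence (ex540/em590), read at 0 and 20 min after diaphorase/resazurin addition, reports the NADH left after a 5 min room-temperature reaction of 2 nM human LDH5 with 0.06 mM NADH and 0.2 mM pyruvate.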
DT40 TDP1 no CPT: qHTS for Inhibitors of human tyrosyl-DNA phosphodiesterase 1 (TDP1): qHTS in cells in absence of CPT; DT40 Tdp1-/- hTDP1 cells, no CPT, ATP luminescence, 48 h; Potency, µM (doses to about 46.2 µM), usual class: inhibitors; 420,000 tested, 15% active; further: nearly all actives have a fitted effect of over 55% in size
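Growth kinetics read by CellTiter-Glo luminescence after ≥48 hr at 37 °C. Cells: DT40 Tdp1-/- stably carrying human TDP1, 400 per well, compound exposure in the absence of CPT (DMSO vehicle).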
A number is an active result; - = inactive; ? = inconclusive; . = no result given; [ ] = remark or other dose. Shown are actives, neighbours in structure and some others; about 18% of the full set was active somewhere. Unless noted, the call rests on the fitted dose curve; in most records, active means well fitted curve in the direction sought with a large enough effect; inconclusive means small, poorly fitted or top-dose-only effect, or another doubt; inactive means no such curve, though single readings can be large; an effect the other way counts as inactive or inconclusive.

SMILES | VP16 counter | IL-1B inflam inh | RORg inh | TDP1 cell CPT | LDHA inh | DT40 TDP1 no CPT
COc1ccc(Cn2c(=O)c3oc4ccccc4c3n(CC(=O)Nc3c(C)cccc3C)c2=O)cc1 | . | . | . | 7.31µM | - | 5.8µM
COC(=O)c1ccc2nc(Nc3nc4c(F)cc(F)cc4s3)sc2c1 | 1.1µM | - | 0.32µM | ? | - | 16µM
COc1ccc(NC(=O)c2ccc(NC(=O)c3cccs3)cc2)cc1 | ? | - | 7.1µM | - | - | -
Cc1cccc(NC(=O)c2nc[nH]c2C(=O)N2CCN(C(=O)OC(C)(C)C)CC2)c1 | . | - | . | 20.6µM | - | ?
CC(C)OCCCNc1nc2c(c(=O)n(C)c(=O)n2C)n1Cc1ccc(Br)cc1 | . | . | . | . | - | .
Clc1ccc(Cn2ncc3c(NCc4ccccc4)ncnc32)cc1 | - | - | ? | 4.6µM | - | 4.1µM
COc1ccc(Cc2c(-c3ccccc3)nc3ccc(Br)cn23)c(C)c1 | . | - | . | 21µM | - | 21µM
CCOc1ccc(-n2c(=O)c3c(C)c(C)sc3n(CC(=O)c3ccccc3)c2=O)cc1 | . | . | . | 13µM | - | 16µM
CCOC(=O)c1c(C)nc(C)c(C(=O)OCC)c1-c1ccc(O)c(OC)c1 | - | - | - | ? | - | -
COc1ccccc1C(NC(=O)c1csc(-c2ccco2)n1)c1nccn1C (stereo unspecified) | . | . | . | . | - | .
COc1ccc(NC(=O)C2(C)Cc3c(-c4cccc(NC(C)=O)c4)ccnc3O2)cn1 (stereo unspecified) | . | - | . | 0.73µM | - | 1.5µM
O=C(Nc1ccc(F)c(F)c1)c1cc(-c2ccco2)nc2ccccc12 | . | . | . | . | - | .
Clc1ccc2c(c1)nc(CN1CCOCC1)n2Cc1ccccc1 | . | . | . | . | - | .
CCCCN1CC(COCc2ccccc2)Oc2cccc(OCc3ccc(OC)cc3)c2S1(=O)=O (stereo unspecified) | . | - | . | 5.8µM | - | 4.11µM
Cc1cccc(C)c1NC(=O)C(c1ccc(C#N)cc1)n1c(=O)c(-c2ccccc2)nc2ccccc21 (stereo unspecified) | . | -50.1 | . | - | - | ?
NC(Cc1ccc(Cl)cc1)c1csc(NC(=O)NCC2CCCCC2)n1 (stereo unspecified) | . | - | . | 10.3µM | - | 8.2µM
Cn1ncc(C(=O)NCc2ccccc2)c1-n1cccc1 | . | . | . | . | - | .
CCCCCC(=O)NNC(=S)NC(C)=O | - | - | - | ? | - | 18µM
CCCCNc1nc(-c2ccccc2)cc(C(F)(F)F)c1C(N)=O | ? | -70 | ? | ? | - | ?
Cc1ccc(C(=O)OCc2cc(=O)oc3c(C)c(C)ccc23)s1 | . | . | . | . | - | .
Cc1ccc(C)c(NC(=O)Cn2nc(C)c3ccccc32)c1 | . | . | . | . | - | .
CCOC(=O)c1nn(-c2ccc(OC)cc2)c(=O)c2c(N)scc12 | - | - | - | - | - | -
COc1ccc2c(C)c(CCC(=O)Nc3ccc(NC(C)=O)cc3)c(=O)oc2c1 | . | . | . | . | - | .
CCCSc1nn(CCN(C)C)c2nc3sc4c(c3c(=O)n12)CCCC4 | . | . | . | . | - | .
CCc1cc(C(=O)NNC(=S)NC)cs1 | . | . | . | . | - | .
SMILES | VP16 counter | IL-1B inflam inh | RORg inh | TDP1 cell CPT | LDHA inh | DT40 TDP1 no CPT
O=S(=O)(Nc1nc2ccccc2nc1NCCc1ccccc1)c1ccc(Cl)cc1 | . | . | . | . | - | .
CCOC(=O)C1C(c2cc(OC)c(OC)c(OC)c2)NC(=O)NC1(O)C(F)(F)F (stereo unspecified) | . | . | . | . | - | .
CCN(CC)CCN(Cc1cc2ccc(C)cc2[nH]c1=O)C(=O)NC1CCCCC1 | - | ? | - | - | - | -
O=C(COc1cccc2ccccc12)Nc1cc(Cl)ccc1C(=O)O | ? | -53 | - | - | - | -
CC(C)N(C)C1CCN(c2nc(-c3ccncc3)nc3ccccc23)CC1 | . | . | . | . | - | .
COC(C[C@H]1O[C@@H]1C(=O)COCc1ccccc1)OC | . | - | . | 4.11µM | - | 4.61µM
COc1ccc(OC)c(-c2nn(-c3ccccc3)cc2C(=O)NCC(c2ccco2)N2CCCC2)c1 (stereo unspecified) | . | - | . | ? | - | 21µM
C=CC[N+]1(CC#Cc2ccc(C#CC[N+]3(CC=C)CCOCC3)cc2)CCOCC1 | . | . | . | . | - | .
Cc1ccc(C)c(NC(=O)C(C)SCCO)c1 (stereo unspecified) | . | . | . | . | - | .
CCCCN(CC)C(=O)Cn1c(=O)n(-c2ccc(OCC)cc2)c(=O)c2c3c(sc21)CCC3 | . | . | . | ? | - | ?
COc1ccc(-c2c(-c3ccc(O)cc3O)n[nH]c2C(F)(F)F)cc1 | 10µM | - | - | ? | - | -
COC(=O)Cn1c(=NC(=O)CN2C(=O)CCC2=O)sc2cc(S(N)(=O)=O)ccc21 | - | - | - | - | - | -
CC(C)c1ccc(S(=O)(=O)c2nnn3c2nc(N2CCN(C)CC2)c2sccc23)cc1 | . | . | . | 16.4µM | - | ?
Cc1cccc(NC(=O)CC23CC4CC(CC(C4)C2)C3)c1C | . | . | . | . | - | .
COc1ccc(NC(=O)Nc2cccc3c2O[C@H](CN(C)S(=O)(=O)c2ccccc2)[C@@H](C)CN([C@H](C)CO)C3=O)cc1 | . | - | . | 18µM | - | ?
CC(C)C[C@H]1CNC(=S)N1C[C@H]1CCCN1C[C@H](Cc1ccccc1)N1C[C@H](Cc2ccc(O)cc2)N(CCc2ccccc2)C1=S | . | - | . | 23µM | - | 13µM
CC(SC(c1ccccc1)c1ccccc1)C(=O)NC(C)(C)C (stereo unspecified) | . | . | . | . | - | .
COc1ccc(NC(=O)Cn2c(SCc3cccc(Cl)c3)nc3ccncc32)c(OC)c1OC | . | . | . | 21µM | - | ?
COc1ccc(CCNC(=O)c2cc3n(n2)CCCN(Cc2ccc(C)cc2)C3=O)cc1OC | . | . | . | ? | - | 21µM
CCCCNc1nc2c(c(=O)[nH]c(=O)n2C)n1Cc1ccccc1Cl | . | . | . | . | - | .
CCN(CC)CCC(=O)Nc1cccc2c1C(=O)c1ccccc1C2=O | ? | . | ? | 11.6µM | - | 10.3µM
Cc1cc(C(=O)N/N=C\c2cc(C(C)(C)C)c(O)c(C(C)(C)C)c2)n[nH]1 | 3.5µM | - | 6.3µM | - | - | ?
CCSc1nc2c([nH]c3ccccc32)c(=O)n1-c1ccc(F)cc1 | . | . | . | 21µM | - | ?
CCn1ccnc1CN1CCc2c([nH]c3ccccc23)C1C(C)(C)C (stereo unspecified) | ? | -84 | 4.5µM | ? | - | ?
CC1(C)C(=O)Nc2ccccc2N1C(=O)COC(=O)c1cccc(O)c1 | . | - | . | ? | - | ?
CCSc1nnc(NC(=O)NC(CC)(C(F)(F)F)C(F)(F)F)s1 | ? | ? | -[10 µM] | ? | - | 15µM
CC(=NNC(=O)c1ccncc1)c1ccc(O)cc1O | . | - | . | ? | - | 7.3µM
O=c1c(N2CCN(Cc3ccccc3)CC2)csc2ccc(Cl)cc12 | . | . | . | . | - | .
CCOC(=O)C1(C)CCN1C(=O)COc1ccc(C(C)(C)C)cc1 (stereo unspecified) | . | - | . | 21µM | - | 21µM
Cc1nn(-c2ccccc2)c2nc(-c3ccncc3)cc(C(=O)NCc3ccco3)c12 | - | - | - | ? | - | 18µM
